Measured values published in PubChem BioAssay.
Results filed as inconclusive are left out. Activity calls are given as the source filed them.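 How the source made its calls, unless noted: active means inhibition over a set limit, the all-compound mean plus 3 SD, in both replicate runs; inconclusive means over that limit in just one replicate run; inactive means at or under that limit in both runs.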

Experiments:
[1] = SK-BR-3 cell growth inhibitors, pilot screen, 24 h, human (AID 572;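 active means viability at or below 10% of carrier control in both of two separate runs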;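 further: compound exposure lasted between 18 and 24 h rather than exactly 24 h; 100% = carrier-treated control wells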); conditions: SK-BR-3 viability, CellTiter-Glo luminescence, at 10 µM, stronger effect = lower value
[2] = HUVEC growth inhibition – cell-based, human, primary screen (AID 575;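 active means viability at or below 30% in both replicate assays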;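 further: 100% = median of untreated cell wells with 0.1% DMSO on each plate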); conditions: HUVEC proliferation, CellTiter-Glo luminescence, 72 h; at 10 µM; stronger effect = lower value
[3] = growth inhibitors of H69AR lung tumor, primary screen, human, duplicate replicates (AID 580;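 active means viability at or under a set limit in both replicates, limit being median viability minus 3 SD, cut at about 48% in these data, passing the limit was not always enough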;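 further: 100% = mean luminescence of untreated wells and 0% = no signal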); conditions: H69AR lung tumor cells viability, ATP luminescence, 72 h; at 10 µM; stronger effect = lower value
[4] = reversal of MRP1-mediated doxorubicin resistance, pilot screen, H69AR cells, doxorubicin co-treatment (AID 601;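 active means viability loss from added drug above about 55%, and viability with drug at most 40%, in both replicates, limit read from the data, passing the limit was not always enough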); conditions: CellTiter-Glo, 72 h, at 10 µM; for differential viability (reversal): stronger effect = higher value
[5] = 384-well plate pilot, post-Golgi transport modulator project, inhibition of yeast transport mutant growth (AID 636; in the data active means inhibition above about 31%); conditions: absorbance 615 nm, about 18 h, stronger effect = higher value
[6] = growth suppression of yeast trafficking mutant, preliminary HTS, modulators of trafficking downstream of Golgi apparatus project, 1536-format plate, OD 615 nm (AID 637; in the data active means inhibition above about 30%); conditions: yeast transport mutant growth, absorbance 615 nm, 18 h; stronger effect = higher value
[7] = OD615 S. cerevisiae growth inhibition, permissive medium, pilot counter-assay, permissive growth control for S. cerevisiae lifespan shortening project (AID 705;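 active means growth inhibition above 25% in both replicates, a cutoff set 3 SD above the mean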); conditions: OD615, 24 h, at 10 µM, stronger effect = higher value
[8] = Restrictive medium S. cerevisiae growth inhibition, OD615, pilot screen of yeast lifespan reduction project, restrictive growth control (AID 706;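 active means growth inhibition above a set limit, 3 SD over mean compound inhibition, in both replicates, cut at about 43% in these data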;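 further: modified DeaD lifespan yeast strain shifted to restrictive glucose medium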); conditions: OD615, 48 h, at 10 µM, stronger effect = higher value
[9] = viability gain of MRP-1-high H69AR cells under doxorubicin, pilot screen, MRP-1 activator project, CellTiter-Glo, duplicate (AID 807;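 active means viability increase at or above a cutoff of the median across tested compounds plus 3 SD, cut at about 8.5% in these data, passing the limit was not always enough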;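 further: compound pretreatment 18-22 h then 72 h combined with doxorubicin; 0% = doxorubicin alone and 100% = vehicle without doxorubicin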); conditions: H69AR viability with doxorubicin, CellTiter-Glo luminescence; at 10 µM; stronger effect = higher value
[10] = growth suppression of beta-catenin knockout HCT116, pilot screen, human colon tumor cells (AID 823;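 active means cell viability at or below a set limit in both duplicate runs, the limit being the all-compound median minus 4 SD, cut at about 23% in these data, passing the limit was not always enough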;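 further: 0% = wells killed by 20 µM Hyamine and 100% = untreated DMSO cell wells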); conditions: CellTiter-Glo, 60 h, at 10 µM, stronger effect = lower value
[11] = inhibitors of the yeast RAM network, pilot screen, dse1pr::URA3 reporter, 5-FOA selection (AID 869);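 further: 0% = DMSO wells with no growth and 100% = 10 µM 1-NA-PP1 with full growth; RAM network block rescues cells from 5-FOA so hits raise OD615 growth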; conditions: S. cerevisiae dse1pr::URA3 5-FOA growth, OD615, 2 d; at 10 µM; stronger effect = higher value; strain carries analog-sensitive mutant Cbk1 kinase
[12] = RAM signaling pathway blockade in yeast – S. cerevisiae, Pdr1DBD-CYC8 efflux-inhibited sensitized strain, primary screen (AID 1298;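 active means RAM network inhibition above 8.4% in each of two replicates, 3 SD over the compound average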;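 further: 0% = DMSO untreated cells without growth and 100% = 10 µM 1-NA-PP1 full growth; higher means more yeast growth rescued from 5-FOA killing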); conditions: S. cerevisiae cbk1-as DSE1-URA3 strain, 5-FOA growth OD615, 2 d; at 50 µM; stronger effect = higher value
[13] = growth suppression of PTEN-deleted HCT116, pilot screen, cell-based, HCT116 clonal line, CellTiter-Glo (AID 824;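 active means viability at or below 27.92% in each of two runs, the all-compound median minus 4 SD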;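 further: 0% = 20 µM Hyamine control and 100% = vehicle cell control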); conditions: 60 h, at 10 µM, stronger effect = lower value
[14] = H69AR cells + 2 uM doxorubicin, measured here: viability with 2 uM doxorubicin, stronger effect = lower value
[15] = H69AR cells, compound alone cytotoxicity

| Compound | viability [1] | viability [2] | viability [3] | differential viability (reversal) ([4]; H69AR cells + 2 uM doxorubicin) | viability [4, 14] [%] | viability [4, 15] [%] | inhibition [5] | inhibition [6] | growth inhibition [7] | growth inhibition [8] | viability increase [9] | viability [10] | inhibition [11] | RAM network inhibition [12] | viability [13] |
| --- | --- | --- | --- | --- | --- | --- | --- | --- | --- | --- | --- | --- | --- | --- | --- |
| CCc1ccc(C(=O)NC2CCCCC2)s1 | 68% (inactive) | 94.7% (inactive) | 109% (inactive) | 17.8% (inactive) | 90.7 | 109 | -3.01% (inactive) | 0.81% (inactive) | -14.4% (inactive) | 3.24% (inactive) | -0.13% (inactive) | 91.8% (inactive) | -0.215% (inactive) | 4.77% (inactive) | – |
| COC(=O)c1cc(-c2ccccc2)sc1NC(=O)c1cc(C)on1 | 121% (inactive) | 96.6% (inactive) | 95.9% (inactive) | 5.14% (inactive) | 90.8 | 95.9 | -4.38% (inactive) | -6.45% (inactive) | -0.31% (inactive) | -11.1% (inactive) | -2.24% (inactive) | 93.7% (inactive) | 1.4% (inactive) | 2.94% (inactive) | 84.2% (inactive) |
| NC(=O)c1sc2nc(N3CCCCC3)c3c(c2c1N)CCCC3 | 75% (inactive) | 82.8% (inactive) | 85.7% (inactive) | -0.75% (inactive) | 86.4 | 85.7 | -6.89% (inactive) | 2.17% (inactive) | 8.56% (inactive) | – | -3.63% (inactive) | 104% (inactive) | 0.715% (inactive) | 5.61% (inactive) | 94.6% (inactive) |
| c1ccc(-c2nnc(SCc3nc4ccccc4[nH]3)o2)cc1 | 94% (inactive) | 98.9% (inactive) | 88.8% (inactive) | 2.98% (inactive) | 85.8 | 88.8 | -5.6% (inactive) | 0.91% (inactive) | 7.59% (inactive) | – | -5.05% (inactive) | 93.5% (inactive) | 1.33% (inactive) | 1.69% (inactive) | 88.8% (inactive) |
| CCOC(=O)Nc1c(O)ccc2oc(C)c(-c3ccccc3)c12 | 102% (inactive) | 68.7% (inactive) | 99.8% (inactive) | 0.02% (inactive) | 99.8 | 99.8 | 0.26% (inactive) | 15.3% (inactive) | -15.4% (inactive) | -6.34% (inactive) | -2.89% (inactive) | 79.4% (inactive) | 1.51% (inactive) | 3.9% (inactive) | 80.9% (inactive) |
| Cc1cc(NC(=O)CS(=O)(=O)c2cn(Cc3ccccc3Cl)c3ccccc23)no1 | 92% (inactive) | 79.2% (inactive) | 92.1% (inactive) | 11.1% (inactive) | 81 | 92.1 | -5.2% (inactive) | 5.82% (inactive) | -4.35% (inactive) | -0.555% (inactive) | -2.24% (inactive) | – | 2.17% (inactive) | 3.11% (inactive) | 47.8% (inactive) |
| O=C(Nc1cnccn1)c1cccs1 | 115% (inactive) | 106% (inactive) | 99% (inactive) | 7.32% (inactive) | 91.7 | 99 | -10.8% (inactive) | 1.77% (inactive) | -10.4% (inactive) | 1.52% (inactive) | -2.25% (inactive) | – | 0.89% (inactive) | 7.21% (inactive) | 94.2% (inactive) |
| CCN(CC)S(=O)(=O)c1ccc2c(c1)nc(SCn1nnc3ccccc3c1=O)n2CC | 74% (inactive) | 81.1% (inactive) | 83.2% (inactive) | 8.64% (inactive) | 74.6 | 83.2 | -4.93% (inactive) | -2.36% (inactive) | -1.67% (inactive) | -5.42% (inactive) | 2.88% (inactive) | 90.7% (inactive) | 2.54% (inactive) | 7.57% (inactive) | 103% (inactive) |
| CCCCC(NC(C)=O)c1nc2ccccc2n1CCC (stereo not given) | – | 93.9% (inactive) | 100% (inactive) | 10.6% (inactive) | 89.7 | 100 | 1.32% (inactive) | 7.62% (inactive) | -5.8% (inactive) | -2.95% (inactive) | -0.99% (inactive) | 93.6% (inactive) | 1.44% (inactive) | -0.69% (inactive) | 93.3% (inactive) |
| COc1ccc(C2C(C#N)=C(C)NC3=C2C(=O)CC(C)(C)C3)c(OC)c1 (stereo not given) | – | 88.9% (inactive) | 95.3% (inactive) | 23.5% (inactive) | 71.8 | 95.3 | -1.3% (inactive) | -2.7% (inactive) | -22.8% (inactive) | -14.1% (inactive) | -1.62% (inactive) | 97.6% (inactive) | 0.825% (inactive) | 1.94% (inactive) | 91.4% (inactive) |
| CCCN1CCN(C(=O)c2cn(CC(C)C)c(=O)c3cc(OC)c(OC)cc23)CC1 | – | 93.1% (inactive) | 78% (inactive) | -0.945% (inactive) | 78.9 | 78 | -4.74% (inactive) | 4.92% (inactive) | -19.2% (inactive) | -0.27% (inactive) | -2.46% (inactive) | 100% (inactive) | 2.42% (inactive) | 2.08% (inactive) | 88.4% (inactive) |
| CCc1cc2c(NCCC(=O)O)ncnc2s1 | – | 83.3% (inactive) | 97.6% (inactive) | 5.87% (inactive) | 91.7 | 97.6 | -3.51% (inactive) | -0.48% (inactive) | -7.78% (inactive) | -13.1% (inactive) | -1.99% (inactive) | 101% (inactive) | 3.42% (inactive) | 2.49% (inactive) | 99.6% (inactive) |
| c1ccc2c(c1)ccc1nnc(-c3ccc4c(c3)OCO4)n12 | – | 98.7% (inactive) | 96% (inactive) | 4.88% (inactive) | 91.1 | 96 | -1.82% (inactive) | 3.33% (inactive) | -7.74% (inactive) | 2.03% (inactive) | -5.23% (inactive) | 93.7% (inactive) | 1.31% (inactive) | 1.81% (inactive) | 90.9% (inactive) |
| Cc1ccc(-c2cc(C(F)F)nc(N3CCC(C)CC3)n2)cc1 | – | 85.7% (inactive) | 91.1% (inactive) | 1.39% (inactive) | 89.7 | 91.1 | -4.47% (inactive) | 1.75% (inactive) | 3.35% (inactive) | 6.11% (inactive) | 1.95% (inactive) | 100% (inactive) | 2.67% (inactive) | 6.64% (inactive) | 101% (inactive) |
| O=C1CC(c2ccco2)CC(O)=C1C=NCCN1CCNCC1 (stereo not given) | – | 103% (inactive) | 95.6% (inactive) | 3.35% (inactive) | 92.3 | 95.6 | 0.13% (inactive) | 5.56% (inactive) | -10.2% (inactive) | 3.51% (inactive) | 0.26% (inactive) | 91% (inactive) | 0.405% (inactive) | 1.52% (inactive) | 101% (inactive) |
| COc1ccccc1NC(=O)N(Cc1ccccc1)c1ccccn1 | – | 83.4% (inactive) | 85.3% (inactive) | -5.91% (inactive) | 91.2 | 85.3 | -5.58% (inactive) | -4.92% (inactive) | -9.36% (inactive) | -2.62% (inactive) | 0.35% (inactive) | 87% (inactive) | 2.24% (inactive) | 6.47% (inactive) | 88.6% (inactive) |
| O=C(NCCc1cccc(Cl)c1)c1cccnc1 | – | 87.9% (inactive) | 103% (inactive) | 26.5% (inactive) | 76.8 | 103 | -2.21% (inactive) | 5.4% (inactive) | -1.24% (inactive) | 10.7% (inactive) | -0.51% (inactive) | 98.9% (inactive) | 0.32% (inactive) | 1.21% (inactive) | 98.3% (inactive) |
| CCn1c(CCNC(=O)c2ccc(OC)c(OC)c2)nc2ccccc21 | – | 103% (inactive) | 83.2% (inactive) | 6.54% (inactive) | 76.6 | 83.2 | -5.92% (inactive) | -2.22% (inactive) | -10.8% (inactive) | -11.1% (inactive) | -2.22% (inactive) | 102% (inactive) | 1.87% (inactive) | 4.36% (inactive) | 99.2% (inactive) |
